Records with an inconclusive call do not appear. A call without a number means that no potency is given here. The source made the active and inactive calls. Calls follow the shape of the dose curve; as a rule, active = well fitted inhibition curve with a large enough effect in the repeat runs; inconclusive = weak or mixed curves, or effect the other way; inactive = no such curve, though single readings can be large or run the other way.
Test: qHTS assay to identify small molecule antagonists of the retinoic acid receptor (RAR) signaling pathway (AID 1159552; also: nearly all actives have a fitted effect of over 50% in size)
Conditions: C3RL4 RARE luciferase reporter, retinol-stimulated, 6 h; series mostly up to 92.4 µM
Method in brief: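 Antagonism of retinol-induced RARE reporter activity was measured in C3RL4 cells. Exposure to compounds and 1 uM final retinol lasted 6 hr at 37 C, with luminescence as endpoint.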
Potency is read from the fitted curve at half-maximal effect.

SMILES	Potency
Cc1c([N+](=O)[O-])c(C)c([N+](=O)[O-])c(C(C)(C)C)c1[N+](=O)[O-]	inactive
O=c1[nH]c(Cl)c(Cl)cc1Cl	inactive
c1ccc2nc(N3CCNCC3)ccc2c1	inactive
CCC(C)Nc1c([N+](=O)[O-])cc(C(C)(C)C)cc1[N+](=O)[O-] (stereo not given)	inactive
CCOP(=S)(NC(C)C)Oc1ccccc1C(=O)OC(C)C (stereo not given)	54.5 µM (active)
Cc1c([N+](=O)[O-])cc2c(c1[N+](=O)[O-])C(C)(C)CC2(C)C	inactive
ClC1=C(Cl)[C@]2(Cl)[C@@H]3[C@H]4C[C@H]([C@@H]5O[C@H]45)[C@@H]3[C@@]1(Cl)C2(Cl)Cl	inactive
CCCCCCC[CH2][Sn]([Cl])([Cl])[CH2]CCCCCCC	inactive
C=CCOC(=O)c1ccccc1N	inactive
CCOP(=O)(OCC)Oc1nc(Cl)c(Cl)cc1Cl	inactive
Brc1ccc(Oc2ccc(Br)cc2Br)c(Br)c1	inactive
CC1=C2C[C@H]3[C@@H](CC=C4C[C@@H](O)CC[C@@]43C)[C@@H]2CC[C@]12O[C@@H]1C[C@H](C)CN[C@H]1[C@H]2C	inactive
CCC[CH2][Sn]([CH2]CCC)([O]C(C)=O)[O]C(C)=O	0.138 µM (active)
CCC(OC(C)=O)C(CC(C)NC)(c1ccccc1)c1ccccc1 (stereo not given)	30.9 µM (active)
Cc1cc(C2CC2)nc(Nc2ccccc2)n1	inactive
CCCCC/C=C\C/C=C\C/C=C\C/C=C\CCCC(=O)NCC(=O)O	inactive
CCCCCCCc1ccc(O)cc1	inactive
c1ccc(Nc2ccc(Nc3ccccc3)cc2)cc1	inactive
N#CC(C#N)=NNc1cccc(Cl)c1	2.73 µM (active)
N#Cc1c2ccccc2cc2ccccc12	inactive
